Here are results for nine compounds from PubChem BioAssay (Tox21).

Assay [1] can be described thus: qHTS assay to identify aromatase inhibitors - cell viability counter screen (AID 743084).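 Further: cells stimulated with testosterone during compound exposure; nearly all actives have a fitted effect of over 55% in size.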 In general terms: In qHTS, concentration-response curves come from the screen itself.
Assay [2] can be described thus: qHTS assay to identify small molecule that activate the aryl hydrocarbon receptor (AhR) signaling pathway - cell viability counter screen (AID 743086).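 Further: HepG2 liver cells carrying the AhR DRE luciferase reporter; series mostly up to about 70 µM; nearly all actives have a fitted effect of over 45% in size.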 In short, it runs like this: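 HepG2-AhR-luc (HG2L7.5c1) cells, 4000/well, treated 24 h at 37 C with compound; viability measured as CellTiter-Fluor fluorescence after 30 min in the same wells as the luciferase read.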

The target of assay [3] is Peroxisome proliferator-activated receptor gamma (Homo sapiens) (UniProt P37231). Briefly: qHTS assay to identify small molecule agonists of the peroxisome proliferator-activated receptor gamma (PPARg) signaling pathway (AID 743094; active means well fitted activation curve with a large enough effect in the signal ratio in the repeat runs, not every such curve was filed as active; the % refers to the signal ratio). In short, it runs like this:
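Fluorescence-based beta-lactamase readout in HEK293H PPARg UAS-bla cells after 17 h compound exposure (37C) and 1 h B/G FRET substrate incubation at room temperature.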

Assay [4] has the same target. Briefly: qHTS assay to identify small molecule antagonists of the peroxisome proliferator-activated receptor gamma (PPARg) signaling pathway (AID 743191; calls by dose curve; further: series mostly up to about 63 µM; nearly all actives have a fitted effect of over 30% in size). In short, it runs like this: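 GeneBLAzer PPARg UAS-bla HEK293H cells, 5 h post-plating, exposed to compounds 17 h at 37C. LiveBLAzer B/G FRET substrate added for 1 h at room temperature; beta-lactamase reporter read by fluorescence intensity.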

A short description of assay [5]: qHTS assay to identify small molecule antagonists of the peroxisome proliferator-activated receptor gamma (PPARg) signaling pathway - cell viability counter screen (AID 743194). Further: nearly all actives have a fitted effect of over 55% in size. An outline of the steps:
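Cytotoxicity counter screen in PPARg-bla HEK293H cells, same wells as reporter assay. Compounds plus 50 nM rosiglitazone (final) for 17 h at 37 C, then viability read by CellTiter-Glo luminescence.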

A short description of assay [6]: qHTS assay for small molecule agonists of the antioxidant response element (ARE) signaling pathway (AID 743202; active means well fitted activation curve with a large enough effect in the signal ratio in the repeat runs, not every such curve was filed as active; the % refers to the signal ratio). In short, it runs like this:
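HepG2 ARE-bla reporter line, 2,000 cells/well; 5 h preincubation 37 C/5% CO2; compound (DMSO) 16 h 37 C; B/G FRET substrate 2 h RT; fluorescence intensity.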

A short description of assay [7]: qHTS assay for small molecule agonists of the antioxidant response element (ARE) signaling pathway - cell viability counter screen (AID 743203; calls by dose curve; further: nearly all actives have a fitted effect of over 55% in size). An outline of the steps: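 Parallel cytotoxicity read-out for the ARE-bla screen: HepG2 reporter cells, 16 hrs with compounds, then CellTiter-Glo luminescence.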
A short description of assay [8]: qHTS assay for small molecule activators of the heat shock response signaling pathway - cell viability counter screen (AID 743209). Further: nearly all actives have a fitted effect of over 50% in size. An outline of the steps:
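To flag cytotoxic compounds, HSE-bla HeLa cells plated at 1500 cells/well were dosed for 5 h at 37 C, followed by the reporter FRET read and then CellTiter-Glo, with luminescence recorded 30 min after reagent addition.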

The nature of assay [9]: qHTS assay for small molecule activators of the heat shock response signaling pathway (AID 743210; active means well fitted activation curve with a large enough effect in the signal ratio in the repeat runs, with a control signal flat, not every such curve was filed as active; the % refers to the signal ratio; further: series mostly up to about 63 µM). In short, it runs like this: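 Beta-lactamase reporter read-out: FRET substrate fluorescence after 2.5 h at RT, following 5 h compound treatment at 37 C of HeLa cells carrying HSE-driven bla reporter; quantitative HTS format.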
Assay [10] can be described thus: qHTS assay to identify small molecule agonists of the peroxisome proliferator-activated receptor delta (PPARd) signaling pathway - cell viability counter screen (AID 743211). Further: nearly all actives have a fitted effect of over 55% in size. In short, it runs like this:
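Luminescent ATP viability assay (CellTiter-Glo, 30 min RT) in UAS-bla HEK293H cells carrying the PPAR delta reporter construct, 3000 cells/well, after a 17 h compound treatment at 37 C.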

Assay [11] has as its target Peroxisome proliferator-activated receptor delta (Homo sapiens) (UniProt Q03181). Briefly: qHTS assay to identify small molecule agonists of the peroxisome proliferator-activated receptor delta (PPARd) signaling pathway (AID 743212; calls by dose curve). In short, it runs like this:
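Read-out: beta-lactamase FRET fluorescence after 2 h room-temperature incubation with LiveBLAzer B/G substrate. Cells were HEK293H carrying a UAS-bla reporter for PPARd, treated at 37 C with DMSO-dissolved compounds.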

Assay [12] in a line: qHTS assay to identify small molecule antagonists of the peroxisome proliferator-activated receptor delta (PPARd) signaling pathway - cell viability counter screen (AID 743213). Further: nearly all actives have a fitted effect of over 50% in size. An outline of the steps:
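Agonist-stimulated (L165041, 300 nM final) HEK293H PPARd UAS-bla cells are exposed to compounds for 17 h at 37 C, and ATP-based luminescence (CellTiter-Glo) from the same wells reports cytotoxicity.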

Assay [13] concerns the target Peroxisome proliferator-activated receptor delta (Homo sapiens) (UniProt Q03181). Briefly: qHTS assay to identify small molecule antagonists of the peroxisome proliferator-activated receptor delta (PPARd) signaling pathway (AID 743215; active means well fitted inhibition curve with a large enough effect in the signal ratio in the repeat runs, not every such curve was filed as active; the % refers to the signal ratio; further: series mostly up to about 62 µM). In short, it runs like this: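 Screen format: qHTS, antagonist mode. HEK293H PPARd-bla cells received compound and 300 nM L165041 (final), 17 h, 37 C. Beta-lactamase detected via FRET substrate fluorescence, 2 h, room temperature.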

Assay [14] deals with Bile acid receptor (Homo sapiens) (UniProt Q96RI1). Briefly: qHTS assay to identify small molecule antagonists of the farnesoid-X-receptor (FXR) signaling pathway (AID 743217; active means well fitted inhibition curve with a large enough effect in the signal ratio in the repeat runs, not every such curve was filed as active; the % refers to the signal ratio). An outline of the steps:
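Quantitative HTS, beta-lactamase reporter format: FXR-UAS-bla HEK 293T cells co-treated 16 h at 37 °C with compounds and 50 uM final chenodeoxycholic acid, then read by B/G FRET fluorescence.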

A short description of assay [15]: qHTS assay to identify small molecule agonists of the farnesoid-X-receptor (FXR) signaling pathway - cell viability counter screen (AID 743218). Further: nearly all actives have a fitted effect of over 45% in size. In short, it runs like this:
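Same-well cytotoxicity check on FXR-UAS-bla HEK 293T cells: 5 h attachment, 16 h compound at 37 C, CellTiter-Glo luminescence read at room temperature after 30 min.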

In assay [16] the target is Bile acid receptor (Homo sapiens) (UniProt Q96RI1). Briefly: qHTS assay to identify small molecule agonists of the farnesoid-X-receptor (FXR) signaling pathway (AID 743220; active means well fitted activation curve with a large enough effect in the signal ratio in the repeat runs, not every such curve was filed as active; the % refers to the signal ratio). In short, it runs like this: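 FXR-UAS-bla HEK 293T cells carrying a UAS-driven beta-lactamase reporter were plated for 5 h at 37C/5% CO2, then exposed to DMSO-dissolved Tox21 10K compounds for 16 h at 37C. A LiveBLAzer B/G FRET substrate was loaded for 2 h at room temperature before fluorescence reading.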

Assay [17] in a line: qHTS assay to identify small molecule antagonists of the farnesoid-X-receptor (FXR) signaling pathway - cell viability counter screen (AID 743221; active means well fitted cell-killing curve with a large enough effect in the repeat runs, not every such curve was filed as active; further: nearly all actives have a fitted effect of over 50% in size). An outline of the steps: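 In GeneBLAzer FXR-UAS-bla HEK 293T cells stimulated with 50 uM chenodeoxycholic acid (final), compounds acted for 16 h at 37 C. Viability was assessed afterwards by CellTiter-Glo luminescence.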
Assay [18] addresses Vitamin D3 receptor (Homo sapiens) (UniProt P11473). Briefly: qHTS assay to identify small molecule agonists of the vitamin D receptor (VDR) signaling pathway (AID 743222; calls by dose curve). In short, it runs like this:
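Using LiveBLAzer B/G FRET detection, agonism was scored in VDR-bla cells exposed overnight (16 h, 37C) to DMSO-dissolved compounds; substrate incubation was 2 h at room temperature.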

Assay [19] shares this target. Briefly: qHTS assay to identify small molecule antagonists of the vitamin D receptor (VDR) signaling pathway (AID 743223; active means well fitted inhibition curve with a large enough effect in the signal ratio in the repeat runs, not every such curve was filed as active; the % refers to the signal ratio). In short, it runs like this: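 Agonist 1alpha,25-dihydroxyvitamin D3 (3 nM in well) was added with each compound to VDR-bla cells preincubated 4 h. Cells stood 16 h at 37C, then FRET substrate 2 h at room temperature; fluorescence intensity recorded.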

In assay [20] the target is Aryl hydrocarbon receptor (Homo sapiens) (UniProt P35869). Briefly: qHTS assay to identify small molecule that activate the aryl hydrocarbon receptor (AhR) signaling pathway (AID 743085). Further: nearly all actives have a fitted effect of over 15% in size. Further: potency means the concentration at half of the fitted maximal effect.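 On activation: HG2L7.5c1 human HepG2 liver cells with stably integrated DRE-driven firefly reporter; series mostly up to about 70 µM.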 An outline of the steps:
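24 h compound exposure, 37C, HepG2-derived HG2L7.5c1 cells with DRE-responsive luciferase. Readouts: fluorescence viability, then luminescence at room temperature after 30 min.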

Inconclusive results are not listed. Activity calls are given as the source filed them. Unless noted, the call rests on the fitted dose curve; in most records, active means well fitted curve in the direction sought with a large enough effect in the repeat runs; inconclusive means weak or mixed curves; inactive means no such curve, though single readings can be large; an effect the other way counts as inactive or inconclusive.

Aryl hydrocarbon receptor (Homo sapiens), sequence (P35869 whole entry, looked up): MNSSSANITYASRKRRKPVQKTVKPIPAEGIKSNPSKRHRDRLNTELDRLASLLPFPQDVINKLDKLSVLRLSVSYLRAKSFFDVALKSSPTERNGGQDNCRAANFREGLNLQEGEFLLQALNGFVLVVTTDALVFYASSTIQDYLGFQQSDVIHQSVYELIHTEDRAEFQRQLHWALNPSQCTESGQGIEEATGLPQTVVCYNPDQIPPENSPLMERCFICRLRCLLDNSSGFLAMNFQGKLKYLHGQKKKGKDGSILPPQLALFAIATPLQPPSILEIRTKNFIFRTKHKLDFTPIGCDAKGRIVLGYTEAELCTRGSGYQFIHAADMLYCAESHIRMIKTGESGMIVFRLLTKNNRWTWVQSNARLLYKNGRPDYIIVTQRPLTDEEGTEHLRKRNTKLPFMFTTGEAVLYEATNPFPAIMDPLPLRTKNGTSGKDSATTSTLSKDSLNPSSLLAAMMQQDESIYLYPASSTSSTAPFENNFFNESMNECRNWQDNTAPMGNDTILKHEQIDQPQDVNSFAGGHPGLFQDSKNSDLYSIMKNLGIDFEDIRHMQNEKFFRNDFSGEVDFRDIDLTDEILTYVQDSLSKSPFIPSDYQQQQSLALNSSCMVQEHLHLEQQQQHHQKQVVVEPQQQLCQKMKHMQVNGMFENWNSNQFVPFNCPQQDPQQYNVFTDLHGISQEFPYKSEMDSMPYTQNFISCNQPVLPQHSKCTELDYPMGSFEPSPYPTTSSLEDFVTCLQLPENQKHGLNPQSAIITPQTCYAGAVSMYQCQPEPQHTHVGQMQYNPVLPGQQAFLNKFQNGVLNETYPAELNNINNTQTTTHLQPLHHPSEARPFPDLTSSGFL
Peroxisome proliferator-activated receptor gamma (Homo sapiens), sequence (P37231 whole entry, looked up): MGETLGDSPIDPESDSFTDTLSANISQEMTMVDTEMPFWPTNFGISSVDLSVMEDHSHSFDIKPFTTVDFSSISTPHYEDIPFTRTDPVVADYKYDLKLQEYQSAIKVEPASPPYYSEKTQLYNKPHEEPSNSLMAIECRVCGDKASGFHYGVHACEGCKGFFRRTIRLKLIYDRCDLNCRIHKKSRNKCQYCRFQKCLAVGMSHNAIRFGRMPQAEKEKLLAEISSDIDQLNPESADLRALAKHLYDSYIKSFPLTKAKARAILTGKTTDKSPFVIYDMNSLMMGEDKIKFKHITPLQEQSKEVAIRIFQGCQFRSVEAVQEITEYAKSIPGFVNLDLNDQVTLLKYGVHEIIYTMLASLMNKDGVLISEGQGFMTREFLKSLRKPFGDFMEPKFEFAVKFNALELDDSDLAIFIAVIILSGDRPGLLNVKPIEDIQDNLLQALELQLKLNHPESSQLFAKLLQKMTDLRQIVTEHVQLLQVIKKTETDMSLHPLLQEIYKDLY
Bile acid receptor (Homo sapiens), sequence (Q96RI1 whole entry, looked up): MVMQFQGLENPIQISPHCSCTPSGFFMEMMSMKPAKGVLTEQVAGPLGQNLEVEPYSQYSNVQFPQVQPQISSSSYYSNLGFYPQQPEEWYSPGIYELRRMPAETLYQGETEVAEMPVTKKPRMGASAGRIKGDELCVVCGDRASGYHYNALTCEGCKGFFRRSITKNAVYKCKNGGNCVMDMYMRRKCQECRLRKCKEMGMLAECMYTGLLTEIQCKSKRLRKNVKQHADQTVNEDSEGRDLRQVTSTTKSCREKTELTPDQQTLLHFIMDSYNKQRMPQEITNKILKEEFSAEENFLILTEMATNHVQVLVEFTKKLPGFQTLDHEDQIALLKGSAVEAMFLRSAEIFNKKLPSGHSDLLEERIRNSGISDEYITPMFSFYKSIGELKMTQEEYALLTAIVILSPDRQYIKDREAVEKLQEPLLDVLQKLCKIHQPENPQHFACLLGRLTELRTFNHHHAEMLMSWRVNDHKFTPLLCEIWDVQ
Peroxisome proliferator-activated receptor delta (Homo sapiens), sequence (Q03181 whole entry, looked up): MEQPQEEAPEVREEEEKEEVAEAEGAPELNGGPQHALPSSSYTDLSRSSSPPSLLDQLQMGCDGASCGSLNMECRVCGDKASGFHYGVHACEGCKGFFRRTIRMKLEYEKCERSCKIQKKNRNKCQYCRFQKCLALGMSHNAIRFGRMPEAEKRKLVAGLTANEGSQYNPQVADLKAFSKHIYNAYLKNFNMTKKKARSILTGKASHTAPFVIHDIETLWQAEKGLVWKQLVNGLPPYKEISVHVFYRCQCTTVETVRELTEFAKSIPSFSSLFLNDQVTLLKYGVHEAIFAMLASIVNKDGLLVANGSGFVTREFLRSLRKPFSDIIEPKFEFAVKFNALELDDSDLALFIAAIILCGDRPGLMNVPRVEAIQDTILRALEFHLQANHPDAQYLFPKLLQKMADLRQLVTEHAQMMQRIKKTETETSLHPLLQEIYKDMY
Vitamin D3 receptor (Homo sapiens), sequence (P11473 whole entry, looked up): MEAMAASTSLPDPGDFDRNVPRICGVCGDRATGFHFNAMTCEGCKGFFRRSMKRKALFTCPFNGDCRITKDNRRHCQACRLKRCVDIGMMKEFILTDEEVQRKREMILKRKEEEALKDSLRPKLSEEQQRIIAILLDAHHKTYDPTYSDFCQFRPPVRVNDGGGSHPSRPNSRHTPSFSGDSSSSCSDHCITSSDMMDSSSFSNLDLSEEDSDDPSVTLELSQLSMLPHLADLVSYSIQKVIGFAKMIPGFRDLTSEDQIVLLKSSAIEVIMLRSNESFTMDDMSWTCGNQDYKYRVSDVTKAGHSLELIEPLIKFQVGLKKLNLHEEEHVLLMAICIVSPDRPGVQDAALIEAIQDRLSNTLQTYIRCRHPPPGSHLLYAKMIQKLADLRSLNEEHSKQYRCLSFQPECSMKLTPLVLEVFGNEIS

Turning to `COc1cccc(OC)c1`, the Potency entry in assay [1], in assay [2], in assay [5], in assay [6], in [10] and in assay [12] was “inactive” in each case. Further, in assay [17], the Potency entry is “inactive”. Besides, the result in [3], in assay [4], in assay [7], in assay [8], in assay [9] and in assay [11] was inactive. The compound was called inactive in [13], in assay [14], in [15], in assay [16], in [18] and in assay [19].

As to `CO[Si](OC)(OC)OC`, the Potency entry in assay [1], in assay [20], in assay [5], in assay [6], in assay [10] and in [12] was “inactive” each time. Further, the compound was classed as inactive in assay [7], in [8], in [11], in assay [13], in assay [15] and in assay [18]. The result in [19] was inactive.

`Nc1cc(C(Cl)=C(Cl)Cl)c(S(N)(=O)=O)cc1S(N)(=O)=O`: the Potency result in assay [1], in [20], in [5], in assay [6], in [10] and in assay [12] was “inactive” throughout. The Potency result in assay [17] was “inactive”. For the same compound, the outcome in assay [3], in assay [7], in [8], in assay [9] and in assay [15] was inactive.

On to `CN(C)CCn1nnnc1SCC1=C(C(=O)O)N2C(=O)[C@@H](NC(=O)Cc3csc(N)n3)[C@H]2SC1`, for which the Potency result in assay [1], in assay [2], in [5], in assay [10], in assay [12] and in assay [17] was “inactive” throughout. Further, the compound was classed as inactive in assay [3], in assay [4], in assay [7], in [8], in assay [9] and in assay [11]. Moreover, the compound was called inactive in [13], in [15], in assay [18] and in assay [19].

With `COc1cc(O)cc(O)c1`, the Potency entry in assay [1], in [2], in assay [5], in assay [10], in [12] and in assay [17] was “inactive” each time. In addition, the outcome in assay [3], in assay [4], in assay [7], in assay [8], in [11] and in assay [13] was inactive. Besides, the result in assay [14], in assay [15] and in assay [18] was inactive.

With `O=Cc1ccccc1[N+](=O)[O-]`, the Potency result in assay [1], in [20], in assay [5], in assay [6], in [10] and in [12] was “inactive” each time. In assay [17], the Potency result is “inactive”. Besides, the outcome in assay [3], in [7], in assay [8], in [9], in assay [11] and in assay [13] was inactive. The compound was called inactive in assay [15] and in assay [18].

As for `CSc1ccc(C=O)cc1`, the Potency result in [1], in [20], in assay [5], in assay [6], in assay [10] and in assay [12] was “inactive” in each case. In addition, the Potency entry in assay [17] is “inactive”. Besides, the compound was called inactive in assay [3], in assay [7], in [8], in assay [9], in assay [13] and in assay [15]. Besides, the compound was called inactive in [18] and in [19].

For `Nc1ccc2cc(S(=O)(=O)O)ccc2c1`, the Potency entry in [1], in assay [20], in assay [5], in assay [10], in assay [12] and in [17] was “inactive” each time. The outcome in assay [7], in [8], in [9], in assay [13], in [15] and in assay [16] was inactive. For the same compound, the result in assay [18] was inactive.

`c1cc(CN2CCCCC2)cc(OCCCNc2nc3ccccc3s2)c1`: the Potency entry in assay [1] and in [6] was “inactive” throughout. In addition, the Potency in assay [20] was 26.6 µM (active). The outcome in assay [3], in assay [7], in assay [8], in assay [9], in [13] and in assay [18] was inactive.
